Screens from PubChem BioAssay.
The full list was thinned out, with hits kept by preference.
ERAP1 HTS inh: ERAP1 (human) enzyme inhibition; Q9NZ08; recombinant ERAP1, Leu-AMC fluorescence, 60 min; inhibition, % at 10.7 µM; 0.15% of 340,000 active;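 active = mean replicate inhibition of at least 30%, or all replicates individually reaching that 30% level; inactive = mean below 30% and not every replicate reaching it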;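 also: 0% = neutral control wells and 100% = L-leucinethiol positive control wells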
PDI inh: PDI (human) enzyme inhibition; P07237; PDI insulin aggregation turbidity, A650, 90 min; inhibition, % at 10 µM; 0.052% of 350,000 active; AID 588391;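 active = mean inhibition across replicates of 30% or more, whatever share of single replicates reach that level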
HDAC3 inhib: blocks human histone deacetylase 3 | O15379 | inhibition, % at 8.3 µM | AID 2718 | 0.15% of 320,000 active | recombinant HDAC3, fluorogenic peptide/trypsin coupled, fluorescence; in the data active = inhibition above about 26%, passing the limit was not always enough
ERp5 inh: inhibitors of human ERp5; ERp5 insulin aggregation, absorbance 650 nm, 90 min; inhibition, % at 9.99 µM; 0.05% of 350,000 active;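 active = mean replicate inhibition above about 25%, with every replicate also reaching it, limit read from the data, passing the limit was not always enough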
SIRT5 inh: inhibitors of human sirtuin-5 desuccinylase; Purified SirT5, succinyl-peptide AMC, trypsin-coupled fluorescence; inhibition, % at 15 µM; 1.1% of 330,000 active; in the data active = inhibition above about 15%
* hit, by the source's call.

Screening COc1ccc(S(=O)(=O)N(C)C[C@H]2Oc3ccc(NC(=O)CCC(F)(F)F)cc3CC(=O)N([C@@H](C)CO)C[C@H]2C)cc1 returned ERAP1 HTS inh -2, ERp5 inh 3 and SIRT5 inh 0.
For CCc1ccc(-c2cc(C)no2)cc1S(=O)(=O)NCc1ccco1 the results were ERAP1 HTS inh -1, PDI inh 11, HDAC3 inhib -8, ERp5 inh 5 and SIRT5 inh 3.
For C[C@@H]1CN([C@H](C)CO)S(=O)(=O)c2ccc(/C=C/c3ccccc3)cc2O[C@@H]1CN(C)C(=O)c1ccc2c(c1)OCO2 the results were ERAP1 HTS inh 1, ERp5 inh 4 and SIRT5 inh 23*.
COc1ccc(S(=O)(=O)N(C)C[C@H]2OCCCC[C@H](C)Oc3ccc(NS(=O)(=O)c4ccc(Cl)cc4)cc3C(=O)N([C@H](C)CO)C[C@H]2C)cc1 was read as ERAP1 HTS inh 3, ERp5 inh 2 and SIRT5 inh 22*.
`C[C@H](O)C#Cc1cnc2c(c1)C(=O)N([C@H](C)CO)C[C@H](C)[C@H](CN(C)C(=O)Cc1ccncc1)O2` gave ERAP1 HTS inh -4, ERp5 inh 2 and SIRT5 inh -4.
COc1ccc(C2c3ccc(O)cc3Oc3ncn(CCCO)c(=N)c32)cc1 (stereo not drawn) was read as ERAP1 HTS inh 0, PDI inh 44*, HDAC3 inhib -2, ERp5 inh -4 and SIRT5 inh -1.
`C[C@@H]1CN([C@H](C)CO)C(=O)c2cc(NC(=O)Nc3ccc4c(c3)OCO4)ccc2O[C@@H](C)CCCCO[C@H]1CN(C)C(=O)Cc1ccccc1` gave ERAP1 HTS inh -3, ERp5 inh -2 and SIRT5 inh 0.
For CC(O)[C@H]1CN=C(N)N1CC1CCCCC1 (stereo partly drawn) the results were ERAP1 HTS inh -6, PDI inh -4, HDAC3 inhib 6, ERp5 inh -4 and SIRT5 inh 16*.
CC(C(=O)NC(N)=O)N1C(=O)NC(c2ccccc2)(c2ccccc2)C1=O (stereo not drawn) was read as ERAP1 HTS inh 0, PDI inh -3, HDAC3 inhib -1, ERp5 inh 1 and SIRT5 inh 19*.
Screening CCCc1nn(C(=O)c2ccccc2)c2c1C(=O)CC(C)(C)C2 returned PDI inh -4 and HDAC3 inhib 72*.
`Cc1noc(C)c1C(=O)OCC(=O)NCCc1ccc(Cl)cc1` gave PDI inh 35* and HDAC3 inhib -6.
`Fc1cccc(NC(=S)N2CCCC2)c1` gave ERAP1 HTS inh -5, PDI inh -2, HDAC3 inhib 0, ERp5 inh 3 and SIRT5 inh 15*.
`COc1cc(NC(=O)c2cccs2)c(OC)cc1NC(=O)c1cccs1` gave PDI inh -3 and HDAC3 inhib -6.
For O=C1NC(=O)/C(=C/c2ccc(-c3cc(C(=O)O)ccc3Cl)o2)S1 the results were ERAP1 HTS inh -36, PDI inh -2, HDAC3 inhib 0, ERp5 inh 1 and SIRT5 inh 26*.
`COc1ccccc1C#Cc1ccc([C@H]2[C@@H](CO)N3CCCCN(C(=O)C4CCCC4)C[C@@H]23)cc1` gave ERAP1 HTS inh 2, ERp5 inh 1 and SIRT5 inh 19*.
For C[C@@H]1CN([C@@H](C)CO)C(=O)c2cccc(NC(=O)CCCCCC(=O)Nc3ccccc3N)c2O[C@H]1CN(C)Cc1ccc(-c2ccccc2)cc1 the results were ERAP1 HTS inh -1, ERp5 inh 18 and SIRT5 inh 18*.
COc1ccc(NC(=O)N2C[C@@H](O)COC[C@@H]3O[C@H](CC(=O)NCc4ccccc4OC)CC[C@H]32)cc1 was read as ERAP1 HTS inh -1, ERp5 inh 9 and SIRT5 inh -3.
For Fc1cccc(C2NC(=S)NC3=C2N2CCC3CC2)c1 (stereo not drawn) the results were ERAP1 HTS inh -2, PDI inh 19, HDAC3 inhib -4, ERp5 inh 3 and SIRT5 inh 21*.
CCc1nc(SCC(=O)Nc2nc3c(s2)CCCC3)c2ccccc2n1 was read as PDI inh 5 and HDAC3 inhib -7.
For CCCCCCC(=O)N(O)C1CC(=O)N(c2ccc(C)cc2)C1=O (stereo not drawn) the results were PDI inh -1 and HDAC3 inhib inconclusive.
